Pf growth 96h = Primary qHTS for delayed death inhibitors of the malarial parasite plastid, 96 hour incubation; 320,000 tested, 6.9% active; P. falciparum luciferase reporter growth, 96 h; Potency, µM (titrated, usually from 28.7 µM), hits mostly inhibitors
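Two parasite generations (96 h, 37 C, 5% CO2) of compound exposure in infected erythrocytes (0.05% parasitemia, 2% hematocrit). Luciferase-reporter P. falciparum; decreased luminescence indicates inhibited growth, aimed at apicoplast-acting delayed death.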
SARS PLpro yeast = qHTS of Yeast-based Assay for SARS-CoV PLP; S. cerevisiae expressing SARS-CoV PLpro, growth rescue; Potency, µM (titrated, usually from 32.9 µM), most hits filed as activators; 330,000 tested, 0.19% active; AID 485353, 2010; calls by dose curve; also: nearly all actives have a fitted effect of over 55% in size
Pf growth 48h = Primary qHTS for delayed death inhibitors of the malarial parasite plastid, 48 hour incubation; P. falciparum luciferase growth in erythrocytes, 48 h; Potency, µM (top dose mostly 28.7 µM), hits mostly inhibitors; 310,000 tested, 5.9% active
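Here the parasites carry a stable luciferase gene and grow inside erythrocytes in Albumax-based RPMI medium with compound for one erythrocytic cycle. Activity is scored as loss of luminescent signal.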
AMA1-RON2 inh = qHTS for Inhibitors of AMA1-RON; Towards Development of Antimalarial Drug Lead: Primary Screen | AID 720542, 2013 | 360,000 tested, 0.2% active | Potency, µM (doses to about 58.2 µM), most hits filed as inhibitors | AlphaScreen AMA1-biotinylated RON2 peptide binding; also: nearly all actives have a fitted effect of over 45% in size
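AMA1 (3D7) with his tag at 25 nM final met compounds first, then biotinylated RON2 peptide at 25 nM; detection used donor plus acceptor beads, 10 µg/mL apiece, read by AlphaScreen after 30 min at room temperature.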
Numbers stand for hits; n = inactive; u = inconclusive; x = not tested or not shown; [ ] = remark or other dose. Most compounds without a hit are left out; they make up all but 9.4% or so of the library. Unless noted, calls follow the shape of the dose curve; as a rule, active = well fitted curve in the direction sought with a large enough effect; inconclusive = small, poorly fitted or top-dose-only effect, or another doubt; inactive = no such curve, though single readings can be large; an effect the other way counts as inactive or inconclusive.

SMILES	Pf growth 96h	SARS PLpro yeast	Pf growth 48h	AMA1-RON2 inh
COc1ccc(-c2csc(NC(=S)NC(=O)c3cccs3)n2)cc1OC	u	n	12µM	n
COc1ccc(/C=C(/NC(=O)c2cccs2)C(=O)NC(C)(C)C)cc1OC	9.28µM	n	n	n
CN1C(=O)N(C)C2(c3ccccc3)NC(=O)NC12c1ccccc1 (centres undefined)	u	n	n	n
Cc1cc(C(=O)Nc2ccc(N3CCCC3)c(Cl)c2)ccc1[N+](=O)[O-]	9.28µM	n	n	22.4µM
COc1cc(/C=C2\SC(=S)N(CC(=O)NC3=NCCS3)C2=O)cc(OC)c1OC	n	n	u	n
COc1ccc(-n2c(/C=C(\C)O)nc(=O)c3c(C)cc(C)nc32)cc1	x	n	0.828µM	n
O=C(Nc1ccc(F)cc1)C1CCN(S(=O)(=O)c2ccc3[nH]c(=O)oc3c2)CC1	13µM	n	n	n
O=C(CCCn1c(SCc2cccc([N+](=O)[O-])c2)nc2ccccc2c1=O)NCC1CCCO1 (centres undefined)	n	n	u	n
COc1ccc(C2=C(c3ccc(OC)c(OC)c3)CN3CCCCC3C2)cc1 (centres undefined)	x	n	x	n
Cc1ccc(NC(=O)C2COc3ccccc3O2)cc1S(=O)(=O)N1CCCCC1 (centres undefined)	u	n	9.3µM	n
COc1ccc(-c2noc(CCC(=O)N3CCN(c4cccc(OC)c4)CC3)n2)cc1	x	n	x	n
O=S(=O)(NCc1csc(-c2cccnc2)n1)c1cccs1	u	n	n	n
CC(C)c1nc(NCC2CCCO2)c(C#N)c2c1COC(C)(C)C2 (centres undefined)	n	n	13µM	n
CN(C)S(=O)(=O)c1ccc(N2CCCC2)c(C(=O)NNC(=O)c2ccccc2)c1	u	n	7.4µM	n
COc1cccc(-n2c(/C=C/c3ccc(O)c(O)c3)nc3ccccc3c2=O)c1	9.28µM	n	u	n
O=C1CC(c2ccc3c(c2)OCO3)CN1 (centres undefined)	u	n	n	n
Brc1ccc2ncnc(NCc3ccco3)c2c1	x	n	n	n
N#C/C(=C\c1c(F)cccc1Cl)c1nn(-c2ccccc2)c(-n2cccc2)c1C#N	u	n	12µM	n
CC1(c2ccccc2)CC2CC(c3ccccc3)N1O2 (centres undefined)	x	n	u	n
O=C(CCN1C(=O)/C(=C/c2ccccc2Cl)SC1=S)NC1CCS(=O)(=O)C1 (centres undefined)	u	n	n	n
Cc1cccc(Nc2nc(N)c([N+](=O)[O-])c(N3CC(C)CC(C)C3)n2)c1 (centres undefined)	u	n	13µM	n
O=C(NCc1ccc2c(c1)OCO2)C12CN(Cc3ccccc3)CC1C(c1cccc([N+](=O)[O-])c1)=NO2 (centres undefined)	u	n	9.28µM	n
COc1ccc(Nc2nc(-c3cccc(OC)c3O)nc3ccccc23)cc1	u	n	7.38µM	n
FC(F)(F)c1cccc(NC(=S)Nc2cccc(NC(=S)Nc3cccc(C(F)(F)F)c3)n2)c1	u	n	11.7µM	n
N=c1nc2n(cc1F)C1OC(CO)C(O)C1O2 (centres undefined)	x	x	x	n
SMILES	Pf growth 96h	SARS PLpro yeast	Pf growth 48h	AMA1-RON2 inh
O=S(=O)(c1cccc(C(F)(F)F)c1)N1CCN(C(=S)NCc2ccco2)CC1	2.3µM	n	4.7µM	n[11.6 µM]
CSc1ccc(CN(C)C(=O)CN2C(=O)NC3(CCCC3)C2=O)cc1	n	n	n	n
Cc1cc(C)cc(NC(=O)C(OC(=O)c2cccs2)c2ccccc2)c1 (centres undefined)	n	n	n	n
CC1(C)CCc2cc(-c3ccn(S(=O)(=O)c4ccccc4Cl)n3)ccc2O1	u	n	u	n
c1ccc(-c2ccc(-c3n(-c4ccccn4)c4ccccc4[n+]3-c3ccccn3)cc2)cc1	15µM	n	u	n
CC1CC(C)CN(CCCNC(=O)CN2C(=O)c3cccnc3Oc3ccc(Cl)cc32)C1 (centres undefined)	u	n	10µM	n
CCCCCOc1ccc(C(O)C(CN2CCOCC2)c2ccccc2)cc1 (centres undefined)	n	n	2.62µM	n
CN(C(=S)NC1CCCCC1)C1(c2ccccc2Cl)CCCCC1=O (centres undefined)	u	n	11.7µM	n
COc1ccc(OC)c(CN(CCN2CCOCC2)S(=O)(=O)c2ccc(NC(C)=O)cc2)c1	u	n	u	n
O=C(NNC(=O)c1cnccn1)c1ccc(Cl)c(Cl)c1	3.7µM	n	u	n
COc1ccc(/C=C/C(=O)c2ccccc2)c(OC)c1	n	n	n	n
Cc1c(NC(=O)C(C)Sc2ccccc2)c(=O)n(-c2ccccc2)n1C (centres undefined)	n	n	x	n
N#Cc1ccc(C23CC4(C2)[C@H](CN(Cc2ccc(C(F)(F)F)cc2)[C@@H]4c2ccccc2)C3c2ccc(Cl)nc2)cc1 (some centres undefined)	13.1µM	n	11.7µM	x
COc1ccc(OCC(=O)N2CCC(Cc3ccccc3)CC2)cc1	u	n	n	n
C=CCc1cccc(Cl)c1OCCON1C(=O)CCC1=O	x	n	n	n
N/C(Cc1ccc(Cl)cc1)=N\OC(=O)C1CCCCC1	n	n	5.9µM	n
CC(C)(C)CC(C)(C)NC1=CC(=O)OC12CCCCC2	n	n	x	n
CCCCCCCNC(=O)C1(CC2CC(c3ccc(Cl)cc3)=NO2)CCN(C(=O)c2cc(OCC)c(OCC)c(OCC)c2)CC1 (centres undefined)	0.329µM	n	1.17µM	n
CCOc1ccc(NS(=O)(=O)c2ccc(NS(=O)(=O)c3cccs3)cc2)cc1	n	n	n	n
Cc1c(C(=O)NN2CCN(C)CC2)cccc1[N+](=O)[O-]	n	n	n	n
Cc1nonc1C(=O)N/N=C/c1cccc(O)c1	2.1µM	n	n	n
NC(N)=NCC1COc2ccccc2O1 (centres undefined)	2.1µM	x	u	x
CC1CC(C)C[N+](=C2C=C(N3CCCC3)CC(C)(C)C2)C1 (centres undefined)	u	n	0.37µM	n
O=C(COC(=O)c1cccs1)Nc1ccccc1	n	n	n	n
NC(N)=NCCCC(NC(=O)c1ccccc1)C(=O)Nc1ccc2ccccc2c1 (centres undefined)	10µM	x	u	n
COc1ccc(Cn2c(-c3ccccc3)nc3c(c(=O)c4ccccc4n3C)c2=O)cc1	12µM	n	n	n
Cc1cc(CSc2ccccc2)ccc1NC(=O)c1ccc(CN2CCOCC2)cc1	2.94µM	n	n	n
COc1cc(/C=N/Nc2nc(Nc3ccc(C)cc3)nc(-n3nc(C)cc3C)n2)cc(OC)c1OC	1.85µM	n	x	n
Oc1ccccc1-c1cc(C(F)(F)F)nc(-c2ccccc2)n1	u	n	u	n

Bioassay records: PubChem BioAssay, National Center for Advancing Translational Sciences (NCATS)
